# Test results published in PubChem BioAssay (NCATS).
# Records with an inconclusive call do not appear. Unmarked numbers belong to inactive results. Calls of active or inactive are those of the source. The call rests on the fitted dose curve; in most records, active means well fitted inhibition curve with a large enough effect; inconclusive means small, poorly fitted or top-dose-only effect; inactive means flat fitted curve, though single readings scatter.
# Key:
# Test in all cases: Cytotoxic Profiling of Annotated Libraries Using Quantitative High-Throughput Screening (AID 1296008); further: nearly all actives have a fitted effect of over 60% in size
# Details in all cases: Five cell lines viability, CellTiter-Glo ATP luminescence, 48-72 h; max response: active compounds read low
# CRL-7250 = normal cell line; test system: CRL-7250
# Procedure, shortened: (§1)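 Compounds were pin-transferred onto cells and incubated 48 or 72 hr at 37 degree Celsius, 95% humidity. CellTiter-Glo was added, plates sat 10 min at room temperature, then ATP-coupled luminescence was imaged as the viability read-out.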
# HEK293 = test system: HEK293
# Procedure, shortened: as §1
# HaCat = test system: HaCat
# Procedure, shortened: as §1
# On the % scale 0 is the no-effect control and ±100 the full control effect; potency means the concentration at half of the fitted maximal effect.
smiles,measurement,setting,value
COC1CC(OC2CCC3(C)C(CCC4C3CCC3(C)C(C5=CC(=O)OC5)C(OC(C)=O)CC43O)C2)OC(C)C1OC1OC(CO)C(O)C(O)C1O (centres undefined),Potency,CRL-7250,544 nM (active)
same,Potency,HEK293,1220 nM (active)
same,Potency,HaCat,2430 nM (active)
COC1C(O)C(OC2CCC3(C=O)C(CCC4C3CCC3(C)C(C5=CC(=O)OC5)CCC43O)C2)OC(C)C1OC1OC(CO)C(O)C(O)C1O (centres undefined),Potency,CRL-7250,172 nM (active)
same,Potency,HEK293,243 nM (active)
same,Potency,HaCat,1720 nM (active)
COc1cc(CCNCc2ccccc2O)c(OC)cc1C#N,outcome,CRL-7250,inactive
same,max response,HEK293,2.88%
same,outcome,HaCat,inactive
CO[C@@H]1[C@H](O)[C@@H](O[C@@H]2C[C@H]3CC[C@@H]4C(CC[C@]5(C)[C@@H](C6=CC(=O)OC6)CC[C@]45O)[C@@]3(C)[C@H](O)C2)O[C@H](C)[C@@H]1O[C@@H]1O[C@H](CO)[C@@H](O)[C@H](O)[C@H]1O (some centres undefined),Potency,CRL-7250,109 nM (active)
same,Potency,HEK293,343 nM (active)
same,Potency,HaCat,769 nM (active)
C[C@@](O)(COc1ccc(C#N)cc1)C(=O)Nc1ccc(C#N)c(C(F)(F)F)c1,max response,CRL-7250,-2.54%
same,Potency,HEK293,14600 nM (active)
same,outcome,HaCat,inactive
CC[C@H]1CN2CC[C@H]1C[C@H]2[C@H](O)c1ccnc2ccc(OC)cc12,outcome,CRL-7250,inactive
same,max response,HEK293,-14.1%
same,outcome,HaCat,inactive
N#CC(OC1OC(COC2OC(CO)C(O)C(O)C2O)C(O)C(O)C1O)c1ccccc1 (centres undefined),outcome,CRL-7250,inactive
same,outcome,HEK293,inactive
same,outcome,HaCat,inactive
CN1C(=O)c2ccccc2NC(=O)C1Cc1ccccc1 (centres undefined),max response,CRL-7250,3.07%
same,outcome,HEK293,inactive
same,max response,HaCat,2.89%
Clc1ccc(OCC2=NCCN2)cc1Cl,outcome,CRL-7250,inactive
same,outcome,HEK293,inactive
same,outcome,HaCat,inactive
COC1C(O)C(C)OC(OC2C(CO)O[C@@H](O[C@@H]3CC4CCC5C(CC[C@]6(C)[C@@H](C7=CC(=O)OC7)CC[C@]56O)[C@@]4(C)[C@H](O)C3)C(O)C2O)C1O (some centres undefined),Potency,CRL-7250,485 nM (active)
same,Potency,HEK293,432 nM (active)
same,Potency,HaCat,3430 nM (active)
CCN1CC2(COC)C3[C@@H](OC)C4C1C3(C1C[C@]3(O)[C@H](OC(=O)c5ccccc5)C1[C@]4(OC(C)=O)[C@@H](O)[C@@H]3OC)[C@H](OC)C[C@H]2O (some centres undefined),max response,CRL-7250,-8.46%
same,max response,HEK293,-1.66%
same,max response,HaCat,3.92%
C=C[C@H]1[C@H](O[C@@H]2O[C@H](CO)[C@@H](O)[C@H](O)[C@H]2O)OC=C2C(=O)OCC[C@H]21,max response,CRL-7250,-1.15%
same,outcome,HEK293,inactive
same,max response,HaCat,1.24%
CC(C)(C)c1cc(C(C)(C)C)c2c(c1)C(O)(C(F)(F)F)C(=O)O2 (centres undefined),outcome,CRL-7250,inactive
same,max response,HEK293,1.2%
same,outcome,HaCat,inactive
COC1CC(OC2CCC3(C)C(=CCC4C3CCC3(C)C(C(C)OC5OC(COC6OC(CO)C(O)C(O)C6O)C(O)C(O)C5O)CCC43O)C2)OC(C)C1OC1OC(C)C(O)C(OC)C1O (centres undefined),max response,CRL-7250,-7.32%
same,max response,HEK293,-6.75%
same,outcome,HaCat,inactive
O=C1C[C@@H]2OCC=C3CN4CC[C@]56c7ccccc7N1[C@H]5[C@H]2[C@H]3C[C@H]46,outcome,CRL-7250,inactive
same,max response,HEK293,-6.49%
same,outcome,HaCat,inactive
C=C1[C@@H]2CC[C@@]3(C)[C@H](c4ccoc4)OC(=O)C[C@]13O[C@H]1CC(=O)C(C)(C)[C@H](C(OC(C)=O)C(=O)OC)[C@]12C (some centres undefined),outcome,CRL-7250,inactive
same,max response,HEK293,-1.58%
same,outcome,HaCat,inactive
CC1=C2C[C@H]3[C@@H](CC=C4C[C@@H](O)CC[C@@]43C)[C@@H]2CC[C@]12O[C@@H]1C[C@H](C)CN[C@H]1[C@H]2C,max response,CRL-7250,0.632%
same,outcome,HEK293,inactive
same,max response,HaCat,3.98%
CC(C)C1(OO)C=C2C(=O)CC3C(C)(C(=O)O)CCCC3(C)C2CC1 (centres undefined),max response,CRL-7250,-0.339%
same,max response,HEK293,2.31%
same,outcome,HaCat,inactive
COC(=O)C1(C)CCC(O)C2(C)c3cc(O)c(C(C)C)cc3C(O)C(OC(C)=O)C12 (centres undefined),outcome,CRL-7250,inactive
same,max response,HEK293,3.05%
same,outcome,HaCat,inactive
COC(=O)C12C(=O)C(C)(O)C(=O)C1(C)C(C)=CC1C34CCC(OC3=O)C(C)(CO)C4CCC12C (centres undefined),outcome,CRL-7250,inactive
same,max response,HEK293,4.01%
same,max response,HaCat,0.667%
N#C[C@@H](O[C@@H]1O[C@H](CO[C@@H]2O[C@H](CO)[C@@H](O)[C@H](O)[C@H]2O)[C@@H](O)[C@H](O)[C@H]1O)c1ccccc1,max response,CRL-7250,3.46%
same,max response,HEK293,4.21%
same,outcome,HaCat,inactive
CN[C@H]1[C@H](O)[C@H](O[C@@H]2[C@@H](O)[C@H](O[C@H]3O[C@H]([C@H](C)O)[C@@H](O)[C@H](O)[C@H]3N)[C@@H](N)C[C@H]2N)OC[C@@]1(C)O,outcome,CRL-7250,inactive
same,max response,HEK293,-1.94%
same,outcome,HaCat,inactive
CN(C)CCc1c[nH]c2ccc(CN3CCN(C)S3(=O)=O)cc12,max response,CRL-7250,3.29%
same,max response,HEK293,-0.516%
same,outcome,HaCat,inactive
